{"source": "the OligoGym collection"}
{"target": "PPP1R13B", "assay": "pooled miR-30 sensor sort-seq; sequence = guide strand", "conditions": "shRNA"}
{"sequence": "TTAACTGACTTATTTAAGGCGC", "sensor-assay potency score (higher = more potent)": 0.229}
{"sequence": "TTTCTTCAGCTTGTTCTCCTGG", "sensor-assay potency score (higher = more potent)": 0.329}
{"sequence": "TTCTACAACATCTCGACAGGTT", "sensor-assay potency score (higher = more potent)": 0.568}
{"sequence": "TACACTGCTTTAACTGACTTAT", "sensor-assay potency score (higher = more potent)": -0.93}
{"sequence": "TTGCTGTAGTCGACTTGTCCTC", "sensor-assay potency score (higher = more potent)": -0.682}
{"sequence": "TTCCTTGGCAACCAACATCTGC", "sensor-assay potency score (higher = more potent)": -1.09}
{"sequence": "TACATTTATTACATTTCTCTGA", "sensor-assay potency score (higher = more potent)": -0.374}
{"target": "PPP1R15A", "assay": "pooled miR-30 sensor sort-seq; sequence = guide strand", "conditions": "shRNA"}
{"sequence": "TTTACTGCTTCCACCAGCCAGG", "sensor-assay potency score (higher = more potent)": -0.645}
{"sequence": "TTTTACTGCTTCCACCAGCCAG", "sensor-assay potency score (higher = more potent)": -1.03}
{"sequence": "TGGACAGTGACCTTCTCGGAGA", "sensor-assay potency score (higher = more potent)": -1.41}
{"sequence": "TTCTGTGAGCTTCTTTCTTTAC", "sensor-assay potency score (higher = more potent)": -1.62}
{"sequence": "TTGCCAGAGGAGTCCTAGCTTC", "sensor-assay potency score (higher = more potent)": -1.05}
{"sequence": "ATGGACAGTGACCTTCTCGGAG", "sensor-assay potency score (higher = more potent)": -1.22}
{"sequence": "TTCTGTTCTTTTATCCTCCGTG", "sensor-assay potency score (higher = more potent)": -0.152}
{"sequence": "AAGAGAACTTGTTAACTCCCTC", "sensor-assay potency score (higher = more potent)": 0.225}
{"sequence": "TTCAGGAAGGGAACTGCTGGTT", "sensor-assay potency score (higher = more potent)": -0.684}
{"sequence": "TCCTTTTACTGCTTCCACCAGC", "sensor-assay potency score (higher = more potent)": -1.39}
{"sequence": "TAGAGGTTCTGTGAGCTTCTTT", "sensor-assay potency score (higher = more potent)": 0.0683}
{"sequence": "TAGGGGAGTCTCAGGGTCCGGA", "sensor-assay potency score (higher = more potent)": -1.44}
{"target": "PPP1R3A", "assay": "pooled miR-30 sensor sort-seq; sequence = guide strand", "conditions": "shRNA"}
{"sequence": "TAAAATGTCATAATGTGTCTGC", "sensor-assay potency score (higher = more potent)": 0.498}
{"sequence": "TTGAACAATGAATAGTCCCATT", "sensor-assay potency score (higher = more potent)": -1.02}
{"sequence": "TTGGTGAATGAGACACATCTGC", "sensor-assay potency score (higher = more potent)": -0.3}
{"sequence": "TGGATTAGCATTATCATCCAGG", "sensor-assay potency score (higher = more potent)": -0.615}
{"sequence": "TTGAATTACAAATATTTTCTGA", "sensor-assay potency score (higher = more potent)": -0.0203}
{"sequence": "TTGATGAACAAACTTGACCAGT", "sensor-assay potency score (higher = more potent)": -0.427}
{"sequence": "TATAGGTATTTAATGATCCAAA", "sensor-assay potency score (higher = more potent)": -1.48}
{"sequence": "TTGTTTTTCATTAACACCTAAA", "sensor-assay potency score (higher = more potent)": -0.918}
{"sequence": "TTACATATACTAACTTCTCAAA", "sensor-assay potency score (higher = more potent)": -1.14}
{"sequence": "TATAGGTACAAATTCATTCTGA", "sensor-assay potency score (higher = more potent)": 0.416}
{"sequence": "TTTGTTTTTCATTAACACCTAA", "sensor-assay potency score (higher = more potent)": -0.646}
{"sequence": "TTATCATCAACTCTAATTCTTT", "sensor-assay potency score (higher = more potent)": -0.712}
{"target": "PPP2R2B", "assay": "pooled miR-30 sensor sort-seq; sequence = guide strand", "conditions": "shRNA"}
{"sequence": "TTCTTCTATTTCTAAACTCTTC", "sensor-assay potency score (higher = more potent)": -0.752}
{"sequence": "TTAAATACTACAGACAACCTCA", "sensor-assay potency score (higher = more potent)": 0.289}
{"sequence": "TAAACTCTTCAGGTAATCGAAC", "sensor-assay potency score (higher = more potent)": -0.877}
{"sequence": "TCTGTTGCTTGGATCTTCCGGC", "sensor-assay potency score (higher = more potent)": 0.454}
{"sequence": "TTGACTAGTATTCAGTATGTGA", "sensor-assay potency score (higher = more potent)": -0.666}
{"sequence": "TTCTATTCCAATCATTTCCTGT", "sensor-assay potency score (higher = more potent)": -0.465}
{"sequence": "TTCTATTTCTAAACTCTTCAGG", "sensor-assay potency score (higher = more potent)": 0.0206}
{"sequence": "TTTTACTCTCCTGCTCTCGTTG", "sensor-assay potency score (higher = more potent)": -0.655}
{"sequence": "TTGACGGTCAAGTAGTCCCTGG", "sensor-assay potency score (higher = more potent)": -0.065}
